# Source: PubChem BioAssay AID588856 (National Center for Advancing Translational Sciences (NCATS), 2011)
# Several values for one entry are separate records, joined by “and”; a condition that tells them apart may be missing. Equal values may be shown once. The whole screen tested about 410,000 compounds, of which about 3,100 (0.76%) were called active. The call rests on the fitted dose curve; in most records, active means well fitted cell-killing curve with a large enough effect; inactive means no such curve, though single readings can be large or run the other way. The sample as a whole holds a higher share of actives than the screen did. The source holds several records for some structures; these can differ, active in one and inactive in another.
# Test: qHTS for Inhibitors of TGF-b: Cytotox Counterscreen
# Details: HepG2 CAGA-GFP viability, ATP luminescence, 18 h; series mostly up to 46.1 µM; activity change, negative = cytotoxicity: at the top concentration
# Text: TGF-b is a main component in the TGF-b signaling pathway which plays diverse roles in cellular and development pathways. TGF-b is mediated by transcription factors called "Smads". Although the Smad-dependent pathway is the primary canonical TGF-b signaling mode, TGF-b1 can also activate alternative signaling pathways, including those involving MAPK (ERK, JNK and p38). This interaction may mediate or enhance Smad-dependent responses, or can exert Smad-independent effects. The complexity of this signaling cascade allows the TGF-b superfamily to perform unique, overlapping or redundant functions. We believe that targeting the TGF-beta pathway at the Smad-transcription factor level may eliminate the consequences of disrupting the entire pathway and offer specificity without affecting other signaling pathways. Smad3 is the primary transducer of TGF-b's signals and Smad3 regulates many functions attributed to TGF-b signaling. We hypothesize that Smad3 inhibitors will selectively eliminate Smad3-specific TGF-beta signals without undesired off-target effects. We aim to identify Smad3-small molecule antagonists using a quantitative high throughput screening (qHTS) approach.
# A high-throughput assay was developed to screen the NIH Molecular Libraries Small Molecule Repository (MLSMR). This is a cell based assay, where TGF-b is tagged with GFP. This is a counterscreen that evaluates the cytotoxicity of the compounds that were screened in the primary cell-based screen (AID 588855).
# MH087449NIH Chemical Genomics Center [NCGC]
# NIH Molecular Libraries Probe Centers Network [MLPCN]
# Assay Submitter (PI): Sushil Rane, National Institute of […]
# Suspensions of trypsinized HEPG2 CAGA-GFP cells were dispensed into white, tissue culture-treated, solid 1536-well plates at 5uL/well (1000 cells/well final concentration) in DMEM medium supplemented with 1% FBS. Plates were incubated at 37 degrees C for 2 hours, after which 23 nL of compounds or DMSO were delivered to each well using a pin tool. One uL of recombinant TGF-beta in DMEM (1% FBS) was then dispensed (500 pg/mL final concentration), and plates were incubated at 37 degrees C for 18 hours. Two uL of CellTiter Glo (Promega), a luminescence-based viability reagent, was dispensed, followed by a 10 minute room temperature incubation. The plates were then measured on a PerkinElmer ViewLux plate reader for luminescence (clear filter) using a 5 second exposure. The %Activity was determined from the corrected luminescence values. Wells containing media only (no cells) were used to normalize %Activity of identified toxic compounds; media-only wells corresponded to 100%Activity (complete cell-killing), while DMSO-dosed cell controls were used to normalize 0%Activity (no toxicity).
# Concentration-response curves were fitted to the signals arising from the resulting luminescence. The concentration-effect curves were then classified based on curve quality (r2), response magnitude and degree of measured activity, and compounds were subsequently categorized based on their curve class.
# Potency means the concentration at half of the fitted maximal effect.
Compound,"activity change, negative = cytotoxicity",Potency
CCOc1ccc(Nc2c(S(=O)(=O)c3ccccc3)cnc3ccccc23)cc1,-11.6% (inactive),–
Cc1ccc(S(=O)(=O)Oc2ccc(/C=N/NC(=O)c3c(Cl)cnn3C)cc2)cc1,-23.1% (inactive),–
CCc1ccc(NC(=O)C2CCCN2S(=O)(=O)c2ccc3nc(-c4ccccc4)[nH]c3c2)cc1 (configuration not stated),-33.6% (inactive),–
O=C(Nc1ccccc1C(F)(F)F)c1nc(S(=O)(=O)Cc2ccccc2F)ncc1Cl,-106% (inactive),–
COc1ccc(C(=O)NCC(=O)N/N=C/c2ccc([N+](=O)[O-])s2)cc1OC,–,11.2 µM (active)
CC(NC(=O)CCc1cn(Cc2ccccc2Cl)c2ccccc12)c1ccccc1 (configuration not stated),-40.5% (inactive),–
Cc1ccccc1CNC(=O)C1CCCN(S(=O)(=O)N(C)c2ccc(F)cc2)C1 (configuration not stated),-15.9% (inactive),–
COc1ccc(CCNCc2c(-c3ccccc3)n(C)c3ccccc23)cc1,–,12.6 µM (active)
O=C(CSc1nnc(CN2CCCC2)n1-c1ccc(F)cc1)c1ccc2c(c1)OCO2,-6.43% (inactive),–
COc1ccc(-c2nnc(SC(=O)N3c4ccccc4Sc4ccccc43)o2)cc1,–,11.2 µM (active)
CN(C)c1ccc(/C=C/C=C/c2ccnc3ccccc23)cc1,-45.3% (inactive),–
O=C1COc2ccc(-c3csc(-c4ccc(Cl)cc4)n3)cc2N1,0.232% (inactive),–
Cc1cc(N2CCN(c3cccc(C(F)(F)F)c3)CC2)n2nc(-c3ccccc3)nc2n1,1.82% (inactive),–
Cc1cc(C)c(NC(=O)Cn2c(SCC(=O)NCc3ccccc3)nc3ccccc32)c(C)c1,1.54% (inactive),–
O=C(C[n+]1ccncc1)c1ccc2c(c1)CCCC2,-2.25% (inactive),–
Cc1ccc(C=O)cc1Cl,3.42% (inactive),–
O=C1C2C(c3ccccc3)CC=CC2C(c2ccoc2)N1Cc1ccccc1 (configuration not stated),-20.3% (inactive),–
CCCCN1C(N)=NC[C@@H]1CC1CCCCC1,9.04% (inactive),–
NNC(=O)c1cnn(-c2ccccc2)c1C(F)(F)F,14.9% (inactive),–
Cc1cccc(CN2Cc3cccc4c3[C@H](C=CC4)CC2=S)c1,-24% (inactive),–
CCCNC(=O)C(CC)n1nc(CC)n2c(cc3oc(C)cc32)c1=O (configuration not stated),-26.5% (inactive),–
CCCOc1ccc(C2c3c(-c4ccccc4O)n[nH]c3C(=O)N2Cc2cccnc2)cc1 (configuration not stated),-79% (inactive),–
Oc1ccccc1C1=NN(c2ccccc2)C(c2ccccc2)C1 (configuration not stated),–,10 µM (active)
Cn1nnnc1SCc1cc(=O)[nH]c2ccccc12,4.53% (inactive),–

Compound,"activity change, negative = cytotoxicity",Potency
COc1cccc(NC(=O)CSc2cc(=O)n(C)c3ccc(Cl)cc23)c1,-17.9% (inactive),–
Cc1cccc(CC(=O)N2CC(=O)Nc3ccc(F)cc3C2c2ccccc2)c1 (configuration not stated),0.164% (inactive),–
Cc1ccc(Cl)cc1N1CCN(C(=O)C2CCC(CNS(=O)(=O)c3cccs3)CC2)CC1 (configuration not stated),-0.372% (inactive),–
O=C(NCCCN1CCN(c2cccc(Cl)c2)CC1)c1nnc(Cc2ccc(F)cc2Cl)o1,–,11.2 µM (active)
CCOC(=O)c1c(S(=O)(=O)N2CCC(C(=O)NCc3ccccc3OC)CC2)c(C)n(C)c1C,1.49% (inactive),–
COc1cc(/C=C/C(=O)OCC(=O)Nc2cccc(Oc3ccccc3)c2)ccc1O,3.37% (inactive),–
CCN(C(=O)Cn1c(=O)nc(-c2ccccc2)c2cc(Cl)ccc21)c1cccc(C)c1,6.33% (inactive),–
Cc1cc(O)ccc1-c1cc(C(=O)NCc2cc(C(F)(F)F)cc(C(F)(F)F)c2)[nH]n1,–,12.6 µM (active)
COc1ccc(C(=O)Nc2cccc(C(=O)OCc3cc(=O)n4c5c(sc4n3)CCCC5)c2)cc1,3.94% (inactive),–
Oc1cccc2cc(-c3ccncc3)cnc12,–,2.82 µM (active)
CCOC(=O)c1cnc2sccn2c1=O,-1.63% (inactive),–
CC(C)(C)c1ccc(C(=O)C[N+]2(C)CCCc3ccccc32)cc1 (configuration not stated),-29.9% (inactive),–
O=C(CCOc1ccccc1)N(Cc1cccnc1)c1nc2ccc(Cl)cc2s1,-23.5% (inactive),–
CCOC(=O)C[C@H]1c2ccc(C(F)(F)F)cc2S(=O)(=O)N1c1ccccc1,–,inactive and 7.08 µM (active)
CC(C)c1nnc(NC(=O)COC(=O)/C=C/c2ccc([N+](=O)[O-])cc2)s1,11.7% (inactive),–
CCn1c(C)c(C)c2cc(C(=O)N3CCN(c4cccc(C)c4C)CC3)ccc21,–,inactive and 17.8 µM (active)
COC(=O)c1cc(NC(=O)c2cnc(SC)nc2-c2ccccc2)cc(C(=O)OC)c1,-19.3% (inactive),–
O=C(Nc1ccccc1Cl)N1CCC(CN2CCCCC2)CC1,1.13% (inactive),–
Cc1ccc(C)c(OCC(=O)Nc2sc3c(c2C#N)CCCC3)c1C,-5.1% (inactive),–
Cc1cccc(NS(=O)(=O)c2ccc(-c3cnc(C4CC4)o3)cc2)c1,-18.6% (inactive),–
CCCC[C@@H]1CN=C(N)N1CCc1cc(C(F)(F)F)cc(C(F)(F)F)c1,–,15.8 µM (active)
CCCn1c(SCC(=O)Nc2c(C)cccc2C)nnc1C(C)C,-12.8% (inactive),–
CN(C)Cc1cn(-c2ccccc2)nc1-c1ccccc1,-26.4% (inactive),–
